Among all 5,500 compounds or so, about 2,000 (36%) were called active. Another 18% or so got no clear call; they are omitted. Cut-off read from the data, not from the text of the source: active = normalized growth mostly below about 0.91 (no sharp cut-off); inconclusive = no clear call, values can overlap the other calls; inactive = mostly above about 0.92. The list shows a part of the results.
Assay: chemical genetic growth profiling, strain panel (AID 1159580);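 note: tested at 20 µM; growth read once vehicle control cultures reached saturation at 30 °C; 1 = growth at the plate median or of vehicle wells; lower values mean less growth of the strain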
Conditions: S. cerevisiae deletion strains, growth OD

Measured: normalized growth

CC(=O)OC1CC23CC24CCC(OC2OCC(O)C(O)C2O)C(C)(C)C4CCC3C2(C)CC3OC4(CC(C)C3C12C)OC(O)C1(C)OC41 (centres undefined)
inactive: locus YAL021C, strain ccr4, hits give low values 0.995 | locus YAL026C, strain drs2, hits give low values 1.01 | locus YAL030W, strain snc1, hits give low values 1 | locus YBL061C, strain skt5, hits give low values 1.01 | locus YBR009C, strain hhf1, hits give low values 0.988 | locus YBR023C, strain chs3, hits give low values 1 | locus YBR171W, strain sec66, hits give low values 1.02 | locus YBR231C, strain swc5, hits give low values 1.03 | locus YBR279W, strain paf1, hits give low values 1 | locus YCL011C, strain gbp2, hits give low values 1.01 | locus YCL016C, strain dcc1, hits give low values 0.998 | locus YCL069W, strain vba3, hits give low values 1.01 | locus YCR088W, strain abp1, hits give low values 1.01 | locus YDL005C, strain med2, hits give low values 1.02 | locus YDL040C, strain nat1, hits give low values 1 | locus YDR001C, strain nth1, hits give low values 1 | locus YDR069C, strain doa4, hits give low values 1.01 | locus YDR137W, strain rgp1, hits give low values 0.99 | locus YDR159W, strain sac3, hits give low values 1.04 | locus YDR195W, strain ref2 1 | locus YDR297W, strain sur2, hits give low values 1.01 | locus YDR334W, strain swr1, hits give low values 1.01 | locus YDR335W, strain msn5, hits give low values 1.01 | locus YDR392W, strain spt3, hits give low values 0.936 | locus YEL003W, strain gim4, hits give low values 1.01 | locus YEL037C, strain rad23, hits give low values 1 | locus YEL061C, strain CIN8 (second series), hits give low values 1.01 | locus YER015W, strain faa2, hits give low values 1.02 | locus YER016W, strain bim1, hits give low values 1.01 | locus YER111C, strain swi4, hits give low values 0.999 | locus YER155C, strain BEM2 (second series), hits give low values 1.07 | locus YFR010W, strain ubp6, hits give low values 1.03 | locus YGL167C, strain pmr1, hits give low values 0.996 | locus YGL173C, strain kem1, hits give low values 1.01 | locus YGL227W, strain vid30, hits give low values 1.01 | locus YGL240W, strain doc1, hits give low values 1.04 | locus YGL253W, strain hxk2, hits give low values 1 | locus YHR013C, strain ard1, hits give low values 0.998 | locus YHR027C, strain rpn1, hits give low values 1 | locus YHR142W, strain chs7, hits give low values 0.978 | locus YJL092W, strain hpr5, hits give low values 1.02 | locus YJL095W, strain BCK1 (second series), hits give low values 1.01 | locus YJL115W, strain asf1, hits give low values 1.01 | locus YJL129C, strain trk1, hits give low values 1 | locus YJL154C, strain vps35, hits give low values 1.01 | locus YJL164C, strain tpk1, hits give low values 0.972 | locus YJL166W, strain qcr8, hits give low values 1.01 | locus YJL187C, strain SWE1, hits give low values 0.996 | locus YKL160W, strain elf1, hits give low values 0.998 | locus YKR026C, strain gcn3, hits give low values 1.01 | locus YKR091W, strain srl3, hits give low values 1 | locus YLL001W, strain dnm1, hits give low values 1.01 | locus YLL026W, hits give low values 1.02 | locus YLL041C, strain sdh2, hits give low values 0.997 | locus YLR027C, strain aat2, hits give low values 0.997 | locus YLR221C, strain rsa3, hits give low values 1.04 | locus YLR258W, strain gsy2, hits give low values 1 | locus YLR262C, strain YPT6 (second series), hits give low values 1.02 | locus YLR320W, strain mms22, hits give low values 1.04 | locus YLR342W, strain FKS1, hits give low values 1 | locus YLR357W, strain rsc2, hits give low values 1.05 | locus YLR370C, strain arc18, hits give low values 1.01 | locus YLR384C, strain iki3, hits give low values 0.998 | locus YML120C, strain ndi1, hits give low values 0.98 | locus YMR058W, strain fet3, hits give low values 1.03 | locus YMR125W, strain sto1, hits give low values 0.985 | locus YMR129W, hits give low values 1 | locus YMR205C, strain PFK2, hits give low values 0.994 | locus YMR231W, strain pep5, hits give low values 1.01 | locus YNL071W, strain lat1, hits give low values 0.999 | locus YNL209W, strain ssb2, hits give low values 0.987 | locus YNL248C, strain rpa49, hits give low values 1.07 | locus YNL322C, strain KRE1 (second series), hits give low values 1.01 | locus YNR049C, strain mso1, hits give low values 1.02 | locus YOR001W, strain rrp6, hits give low values 1.04 | locus YOR070C, strain gyp1, hits give low values 1.02 | locus YOR080W, strain dia2, hits give low values 1 | locus YOR083W, strain WHI5, hits give low values 0.993 | locus YOR106W, strain vam3, hits give low values 0.975 | locus YOR265W, strain rbl2, hits give low values 1 | locus YOR270C, strain vph1, hits give low values 0.906 | locus YOR290C, strain snf2, hits give low values 0.959 | locus YPL051W, strain arl3, hits give low values 1.03 | locus YPL078C, strain atp4, hits give low values 0.963 | locus YPL106C, strain sse1, hits give low values 1.02 | locus YPL240C, strain hsp82, hits give low values 1.02

C=CC(C)(C)c1c2c(c(O)c3c(=O)c4ccc(O)c(O)c4oc13)C=CC(C)(C)O2
inactive: locus YBR021W, strain FUR4, hits give low values 0.893 | locus YBR229C, strain ROT2, hits give low values 1 | locus YCL029C, strain bik1, hits give low values 0.992 | locus YDL101C, strain DUN1, hits give low values 0.929 | locus YDL185W, strain tfp1, hits give low values 0.996 | locus YDR101C, strain arx1, hits give low values 0.973 | locus YDR502C, strain sam2, hits give low values 0.948 | locus YER110C, hits give low values 1 | locus YGL078C, strain dbp3, hits give low values 0.975 | locus YGR252W, strain gcn5, hits give low values 0.823 | locus YHR079C, strain IRE1 (second series), hits give low values 1 | locus YHR094C, strain hxt1, hits give low values 1.01 | locus YIL125W, strain kgd1, hits give low values 0.984 | locus YIR030C, strain dcg1, hits give low values 1 | locus YJL134W, strain LCB3, hits give low values 0.987 | locus YJL168C, strain set2, hits give low values 0.99 | locus YKL009W, strain mrt4, hits give low values 0.938 | locus YKL068W, hits give low values 0.996 | locus YKL085W, strain MDH1 (second series), hits give low values 0.978 | locus YKL085W, strain MDH1, hits give low values 0.978 | locus YLR102C, strain apc9, hits give low values 1.01 | locus YML032C, strain rad52, hits give low values 0.954 | locus YML124C, strain tub3, hits give low values 1.02 | locus YMR078C, strain ctf18, hits give low values 0.984 | locus YMR263W, strain SAP30, hits give low values 0.92 | locus YNL250W, strain rad50, hits give low values 1.03 | locus YNL271C, strain bni1, hits give low values 0.992 | locus YNL298W, strain CLA4, hits give low values 1 | locus YNR052C, strain pop2, hits give low values 0.93 | locus YOL012C, strain htz1 0.242 | locus YOL147C, strain pex11, hits give low values 0.943 | locus YOR136W, strain idh2, hits give low values 0.97 | locus YOR144C, strain elg1, hits give low values 0.983 | locus YOR316C, strain cot1, hits give low values 0.986 | locus YPL241C, strain CIN2, hits give low values 0.952 | locus YPR119W, strain clb2, hits give low values 1.01 | locus YPR141C, strain kar3, hits give low values 1
active: locus YDL035C, strain GPR1, hits give low values 0.601 | locus YDL074C, strain BRE1, hits give low values 0.615 | locus YDL192W, strain arf1, hits give low values 0.829 | locus YDR150W, strain NUM1, hits give low values 0.78 | locus YDR162C, strain NBP2, hits give low values 0.444 | locus YDR318W, strain mcm21, hits give low values 0.886 | locus YDR388W, hits give low values 0.918 | locus YER155C, strain BEM2, hits give low values 0.817 | locus YER167W, strain BCK2, hits give low values 0.871 | locus YGL086W, strain mad1, hits give low values 0.794 | locus YGL248W, strain PDE1, hits give low values 0.847 | locus YGR135W, strain pre9, hits give low values 0.891 | locus YHR129C, strain ARP1, hits give low values 0.726 | locus YHR200W, strain rpn10, hits give low values 0.894 | locus YIL066C, strain RNR3, hits give low values 0.413 | locus YIL073C, strain SPO22, hits give low values 0.424 | locus YJL095W, strain BCK1, hits give low values 0.767 | locus YJL187C, strain SWE1 (second series), hits give low values 0.81 | locus YKR001C, strain vps1, hits give low values 0.783 | locus YLR039C, strain RIC1, hits give low values 0.581 | locus YLR058C, strain SHM2, hits give low values 0.867 | locus YLR262C, strain YPT6, hits give low values 0.544 | locus YLR268W, strain sec22, hits give low values 0.812 | locus YLR330W, strain CHS5, hits give low values 0.9 | locus YLR342W, strain FKS1 (second series), hits give low values 0.4 | locus YLR371W, strain rom2, hits give low values 0.799 | locus YLR418C, strain cdc73, hits give low values 0.51 | locus YML016C, strain PPZ1, hits give low values 0.873 | locus YMR223W, strain ubp8, hits give low values 0.891 | locus YMR307W, strain GAS1, hits give low values 0.428 | locus YNL067W, strain RPL9B, hits give low values 0.843 | locus YNL233W, strain BNI4, hits give low values 0.582 | locus YNL307C, strain MCK1, hits give low values 0.799 | locus YOL006C, strain TOP1, hits give low values 0.275 | locus YOR061W, strain CKA2, hits give low values 0.78 | locus YOR069W, strain VPS5, hits give low values 0.873 | locus YOR184W, strain ser1, hits give low values 0.76 | locus YPL055C, strain LGE1, hits give low values 0.451 | locus YPR163C, strain tif3, hits give low values 0.796 | locus YPR167C, strain met16, hits give low values 0.916 | strain wtn01, hits give low values 0.839
